{
  "source": "PubChem BioAssay (EPA / NIEHS)",
  "note": "Where a structure was tested more than once in an assay, its records may differ in their call. Activity calls are given as the source filed them. The calls were made as follows: active = hit-call score of the fitted dose curve at least 0.9, where 1 is the maximum; inactive = score below 0.9.",
  "data": [
    {"assay": "CCTE_Shafer_MEA_dev_network_spike_duration_std: CCTE's Neural Network Formation Assay for Standard Deviation of Network Spike Duration, Shafer Lab (AID 2284052);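 also: hits are decreases in network spike duration SD versus DMSO vehicle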", "summary_of_the_method": "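Network spike duration variability was collapsed across recordings on days 5, 7, 9 and 12 by trapezoidal area-under-curve and fitted downward against DMSO. Cultures were rat cortical neurons on PEI-coated MEA plates, dosed continuously from plating, refed with compound DIV 5/9.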", "values": [
      {"molecule": "C[n+]1ccc(-c2cc[n+](C)cc2)cc1", "AC50": "1420 nM (active)"},
      {"molecule": "C/C(=C/C=C/[C@@H](C)C(=O)O)[C@H]1CN[C@H](C(=O)O)[C@H]1CC(=O)O", "outcome": "inactive", "AC50": "259 nM (active)"},
      {"molecule": "CP(=O)(O)CCC(N)C(=O)O", "note": "(configuration not stated)", "outcome": "inactive"},
      {"molecule": "NCCc1cc(O)c(O)cc1O", "outcome": "inactive"},
      {"molecule": "CCOP(=S)(OCC)SCS(=O)C(C)(C)C", "note": "(configuration not stated)", "outcome": "inactive"},
      {"molecule": "C[n+]1ccc(-c2ccccc2)cc1", "outcome": "inactive"},
      {"molecule": "O=C(O)CNCP(=O)(O)O", "outcome": "inactive"},
      {"molecule": "C#CCN(C)[C@H](C)Cc1ccccc1", "outcome": "inactive"},
      {"molecule": "Cn1nc(C(F)(F)F)c(CS(=O)(=O)C2=NOC(C)(C)C2)c1OC(F)F", "outcome": "inactive"},
      {"molecule": "CCCCC(CC)COC(=O)c1cc(Br)c(Br)c(Br)c1Br", "note": "(configuration not stated)", "outcome": "inactive"},
      {"molecule": "CC1(C)C(C=C(Cl)c2ccc(Cl)cc2)C1C(=O)OC(C#N)c1ccc(F)c(Oc2ccccc2)c1", "note": "(configuration not stated)", "AC50": "6890 nM (active)"},
      {"molecule": "CCOP(=O)(Oc1cnc(C(C)(C)C)nc1)OC(C)C", "note": "(configuration not stated)", "outcome": "inactive"},
      {"molecule": "CC1(C)[C@H](C=C(Cl)Cl)[C@H]1C(=O)OCc1c(F)c(F)cc(F)c1F", "outcome": "inactive"},
      {"molecule": "CC(=O)[O-].CC(=O)[O-].O.O.O.[Pb+2]", "outcome": "inactive"},
      {"molecule": "CC1(C)C(C=C(Cl)Cl)C1C(=O)O[C@H](C#N)c1cccc(Oc2ccccc2)c1", "note": "(some centres not stated)", "AC50": "3100 nM (active)"},
      {"molecule": "CCOP(=O)(OCC)OC(Cl)C(Cl)(Cl)Cl", "note": "(configuration not stated)", "AC50": "602 nM (active)"},
      {"molecule": "CCOP(=O)(OCC)SCSC(C)(C)C", "outcome": "inactive"},
      {"molecule": "CC1(C)[C@@H](C=C(Cl)Cl)[C@@H]1C(=O)O[C@@H](C#N)c1ccc(F)c(Oc2ccccc2)c1", "outcome": "inactive"},
      {"molecule": "COP(=O)(OC)SCN1C(=O)c2ccccc2C1=O", "outcome": "inactive"},
      {"molecule": "CP(=O)(O)CC[C@H](N)C(=O)O", "outcome": "inactive"},
      {"molecule": "CC(=O)[O-].[Tl+]", "AC50": "12100 nM (active)"}
    ]}
  ]
}
